Source: PubChem BioAssay (National Center for Advancing Translational Sciences (NCATS))
Sampled rows, rich in hits. Any-hit rate of the full collection: about 4.3%.
DRD3 antagonist: antagonists of human D3 dopamine receptor | P35462 | D3R cells, DiscoveRx beta-arrestin luminescence, antagonist mode; active compounds read low | max response, negative = inhibition, % | 2.5% of 360,000 active | AID 652054; in the data active = max response below about -50%; inconclusive = no clear call, values can overlap the other calls
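Cells plated overnight at 1500 cells/well, then exposed to library compounds with dopamine controls for 90 minutes at 37 degrees C. DiscoveRx reagent added for 30–60 minutes at room temperature; luminescence read, quantitative HTS format.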
DRD3 agonist: agonists of human D3 dopamine receptor. max activation, %. D3R DiscoveRx beta-arrestin cells, luminescence, 90 min. 0.58% of 410,000 active. P35462. AID 652048; in the data active = max activation above about 30%
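Cells at 1500/well, incubated overnight, then treated with pinned compounds (dopamine as control) for 90 min at 37 degrees C. DiscoveRx reagent added for 30 - 60 minutes at room temperature; luminescence read.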
GLP-1R agonist: GLP-1 receptor (human) agonism; 0.007% of 380,000 active; Potency, µM (titrated, usually from 45.6 µM), hits mostly activators; P43220; HEK293 GLP-1R CRE-luciferase, luminescence, 4-6 h; cells express a hypersensitive GLP-1R form
Target sequence (P43220 whole entry, looked up): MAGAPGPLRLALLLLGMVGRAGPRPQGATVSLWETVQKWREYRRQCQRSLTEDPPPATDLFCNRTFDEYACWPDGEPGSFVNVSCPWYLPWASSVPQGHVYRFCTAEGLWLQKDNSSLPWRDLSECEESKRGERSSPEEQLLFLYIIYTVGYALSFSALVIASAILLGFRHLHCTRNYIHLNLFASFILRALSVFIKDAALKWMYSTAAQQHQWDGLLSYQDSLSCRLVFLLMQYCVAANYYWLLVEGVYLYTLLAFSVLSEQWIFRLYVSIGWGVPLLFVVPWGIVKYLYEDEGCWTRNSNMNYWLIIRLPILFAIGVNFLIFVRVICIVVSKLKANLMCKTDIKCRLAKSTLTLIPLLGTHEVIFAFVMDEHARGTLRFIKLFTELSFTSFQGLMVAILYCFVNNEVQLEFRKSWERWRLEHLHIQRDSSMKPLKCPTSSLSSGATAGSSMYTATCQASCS
GLP-1R inv ag: acts as inverse agonist at human GLP-1 receptor. P43220. HEK293 GLP-1R CRE-luciferase, luminescence, 24 h; GLP-1R form is constitutively active. Potency, µM (highest dose often 38.3 µM), actives largely listed as inhibitors. 1.6% of 410,000 active; note: nearly all actives have a fitted effect of over 55% in size
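Inverse agonists were sought by their lowering of basal cAMP reporter luciferase output in HEK293 cells stably carrying constitutively active human GLP-1R, after 24 h compound treatment.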
Numbers stand for hits; – = inactive; ? = inconclusive; · = not tested or not shown. Unless noted, calls come from the whole dose curve; as a rule, active = well fitted curve in the direction sought with a large enough effect; inconclusive = small, poorly fitted or top-dose-only effect, or another doubt; inactive = no such curve, though single readings can be large; an effect the other way counts as inactive or inconclusive.

SMILES	DRD3 antagonist	DRD3 agonist	GLP-1R agonist	GLP-1R inv ag
O=C(c1cccc(Cl)c1)N(Cc1ccco1)Cc1ccccc1Cl	·	–	·	10µM
Cc1ccc(SCCNC(=S)Nc2cc(C)cc(C)c2)cc1	–	–	–	7.9µM
CC1CCN(c2ccc(-c3cccc(NC(=O)C(F)(F)F)c3)nn2)CC1	–	–	–	1µM
COc1cccc(/C=N/Nc2nnc(C)n2N)c1O	–	–	–	10µM
COc1ccc(NC(=O)Nc2nnc(N(CC(C)C)CC(C)C)s2)c(OC)c1	·	–	·	?
Cc1ccc(C2=NC(=O)/C(=C/c3cc(O)c(O)c(Br)c3)S2)cc1	–	–	–	–
COc1nccnc1NS(=O)(=O)c1ccc(NC(=S)NC(=O)c2ccc(F)cc2)cc1	-65	–	–	–
Cc1ccc(C)c(NC(=O)CCN2CCc3ccccc3C2)c1	-108	–	–	11µM
O=S(=O)(NC1c2cccc3cccc(c23)C1N1CCN(CCO)CC1)c1ccccc1 (configuration not stated)	–	–	–	?
CC1CCCN(C(=O)c2cccc(S(=O)(=O)NCc3ccccc3)c2)C1 (configuration not stated)	-54	–	–	–
CN1CCN(S(=O)(=O)c2ccc(N3CCN(C(c4ccccc4)c4ccccc4)CC3)nc2)CC1	–	–	–	–
CNC(=O)CSc1nnc(C(C)C)n1C	–	–	–	–
COc1ccccc1-c1n[nH]c(=S)o1	-81.6	–	–	–
O=c1[nH]ncc(N/N=C\c2cccnc2)c1Cl	–	–	–	–
O=C(NCCN1CCN(C(=O)c2ccc(F)cc2)CC1)c1ccc(F)cc1	-79	–	–	–
Cc1ccccc1N1CCN(Cc2c(C#N)c3ccccc3n2C)CC1	-56.5	–	–	–
CCCCN(C)C(=O)CN1C(=O)CCn2nc(-c3cn(C)c4ccccc34)cc21	·	–	·	–
Cn1nnnc1SCCNCc1cc(Br)ccc1OCc1ccccc1Cl	·	–	–	10µM
O=C(Nc1nc2cc3c(cc2s1)OCCO3)c1cccc(N2C(=O)CCC2=O)c1	–	–	–	?
CC(=O)Nc1cccc(-c2ccnc3c2CC(C(=O)NCc2cccs2)O3)c1 (configuration not stated)	-77.5	–	–	?
OCCNCCSc1ccc(Cl)cc1	–	–	–	–
CCC[C@@H](CN1CCC[C@H]1CN1C(N)=NC[C@@H]1Cc1ccccc1)N1C[C@@H](Cc2ccccc2)N(CCCC2CCCC2)C1=N	-64.1	–	–	–
Cc1cc(C(=O)COC(=O)C2=COCCO2)c(C)n1-c1cccc(F)c1	–	–	–	10µM
COc1ccc(CCNC(=O)c2c(C)oc3ncn(CC(C)C)c(=O)c23)cc1OC	·	–	·	–
CS(=O)(=O)N(CC(=O)N1CCN(Cc2ccccc2)CC1)c1ccccc1Br	-58	–	–	–
SMILES	DRD3 antagonist	DRD3 agonist	GLP-1R agonist	GLP-1R inv ag
Cc1cccc(C2c3[nH]c4ccccc4c3CCN2C(=O)CN2CCOC2=O)n1 (configuration not stated)	–	–	–	–
Cc1cccc(C)c1NC(=O)c1ccc(-c2cc(F)ccc2F)o1	-57	–	–	?
CCCCc1ccc(NC(=O)C2CCCC2)cc1	–	–	–	10µM
COC(=O)c1ccc(/C=C/c2ccc3cccc(OC)c3n2)cc1	–	31	–	?
CCCCNC(=S)NNC(=O)CCn1cc(C)cn1	–	–	–	7.9µM
CC(COc1ccccc1)N1CCC(CO)(Cc2ccccc2)CC1 (configuration not stated)	-88.9	–	–	?
CC1Cc2ccccc2N1C(=S)NC(=O)c1cccc(Br)c1 (configuration not stated)	–	–	–	?
CCOc1ccc(NS(=O)(=O)c2ccc(C(=O)N3CCCCC3)cc2)cc1	–	–	–	?
COCCNC(=O)Cn1cc(/C=C(\C#N)C(=O)NC2CCCC2)c2ccccc21	-59.7	–	–	–
CCOc1ccccc1CNC(=O)c1cc(-c2ccc(C)c(C)c2)nc2ccccc12	·	–	·	–
CN(C)CCCNC(=O)c1ccc(-c2nc(-c3ccc(Cl)cc3)cs2)cc1	–	–	–	6.3µM
CCCCC(F)(F)[C@@]1(O)CC[C@H]2[C@@H](CC(=O)[C@@H]2CCCCCCC(=O)O)O1	·	–	·	·
CCc1cccc(CC)c1NC(=S)NCCc1ccc(O)c(O)c1	–	–	–	?
COC(=O)c1cc(=O)n(Cc2ccco2)c(=Nc2ccc(F)c(Cl)c2)s1	–	–	–	2.8µM
Cc1ccc(C(=O)NCc2ccc3c(c2)CCN3C(=O)c2ccc(C)cc2)cc1	·	–	·	–
COc1ccc(CNC(=O)c2sc3nc4n(c(=O)c3c2C)CCCC4)cc1	·	–	·	–
O=C(O)CCC(=O)Nc1ccc(C(=O)OC2CCCCC2)cc1	–	–	–	–
O=C(Oc1cccc(/C=N/Nc2nc(N3CCOCC3)nc(N3CCOCC3)n2)c1)c1ccco1	–	–	–	?
CCC1CCCCN1CCCNC(=O)c1c(C)oc2ncn(CC(C)C)c(=O)c12 (configuration not stated)	·	–	·	–
O=C(Nc1cccc(O)c1)c1cc(-c2ccc3c(c2)OCO3)on1	–	–	–	10µM
Cc1cccc(C)c1OCC(=O)N(Cc1ccccc1F)C1CCS(=O)(=O)C1 (configuration not stated)	·	–	·	–
CC(=O)NC(c1ccco1)c1ccc2cccnc2c1O (configuration not stated)	-62	–	–	?
O=c1cc(-c2ccccc2)nc(SCc2ccc(Cl)cc2)[nH]1	–	–	–	–
COc1ccccc1CNC(=O)Cn1c(=O)nc(-c2ccccc2)c2ccccc21	·	–	·	–
COc1ccc(S(=O)(=O)N2CCN(CCOc3ccc(Br)cc3)CC2)cc1OC	–	–	–	?
SMILES	DRD3 antagonist	DRD3 agonist	GLP-1R agonist	GLP-1R inv ag
Cc1c(C(=O)N(Cc2ccc(N(C)C)cc2)CC2CCCO2)oc2ccccc12 (configuration not stated)	–	–	–	10µM
CCC(NC(=O)CNC(=O)c1ccc2c(c1)OCO2)c1ccc(Br)cc1 (configuration not stated)	–	–	–	12.6µM
O=C(NCC(c1ccco1)N1CCN(c2ccccc2F)CC1)c1cccs1 (configuration not stated)	–	–	–	?
CCc1ccc2c(CN(C)Cc3ccccc3OC)cc(=O)oc2c1	–	–	?	?
CCCNS(=O)(=O)c1ccc(Oc2ncc(C(F)(F)F)cc2Cl)cc1	–	–	–	11µM
O=C(c1ccc2c(c1)OCCCO2)N1CCCCC1	–	–	–	–
CN1CCC(Oc2ccc(Sc3ccccc3)cc2)CC1	–	–	–	–
